Laboratory results published in PubChem BioAssay (Tox21).
“And” between values parts separate entries of the source, which are not always exact repeats. Equal values may be shown once. Results filed as inconclusive are left out. Entries that show only a call come without a potency. A structure can be active in one record and inactive in another. The source made the active and inactive calls. Calls follow the shape of the dose curve; as a rule, active = well fitted cell-killing curve with a large enough effect in the repeat runs; inconclusive = weak or mixed curves, or effect the other way; inactive = flat fitted curve, though single readings scatter.

Test: qHTS assay to identify small molecule that activate the aryl hydrocarbon receptor (AhR) signaling pathway - cell viability counter screen (AID 743086); also: nearly all actives have a fitted effect of over 45% in size
Conditions: HepG2-AhR-luc viability, CellTiter-Fluor, 24 h; series mostly up to 70.3 µM
In short: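 HepG2-AhR-luc (HG2L7.5c1) cells, 4000/well, treated 24 h at 37 C with compound; viability measured as CellTiter-Fluor fluorescence after 30 min in the same wells as the luciferase read.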
Potency is read from the fitted curve at half-maximal effect.

Row | SMILES | Potency
1 | CC1=C(/C=C/C(C)=C/C=C/C(C)=C/CO)C(C)(C)CCC1 | inactive
2 | O=C1N=C(O)CN1/N=C/c1ccc(-c2ccc([N+](=O)[O-])cc2)o1 | inactive and 48.6 µM (active)
3 | OCC#CCO | inactive
4 | CCOC(=O)/C=C\C(=O)OCC | inactive
5 | CC1CC(OC(=O)c2ccccc2O)CC(C)(C)C1 (configuration not stated) | inactive
6 | CCCCCC/C=C/CCCCCCCC(=O)O | inactive
7 | CCCCC/C=C\C/C=C\CCCCCCCC(=O)OC | inactive
8 | CCCCCCOC(C)=O | inactive
9 | S=c1nc[nH]c2nc[nH]c12 | inactive
10 | CC(C)(C)C1CCC(O)CC1 (configuration not stated) | inactive
11 | CC(=O)[C@@]1(O)CC[C@H]2[C@@H]3CCC4=CC(=O)CC[C@]4(C)[C@H]3CC[C@@]21C | inactive
12 | CCCCCCCCCC(=O)O | inactive
13 | NCc1cccc(CN)c1 | inactive
14 | CC(C)n1c(/C=C/[C@@H](O)C[C@@H](O)CC(=O)O)c(-c2ccc(F)cc2)c2ccccc21 | inactive
15 | CCCCC(CC)COC(=O)CCCCCCCC(=O)OCC(CC)CCCC (configuration not stated) | inactive
16 | OCC1CCCO1 (configuration not stated) | inactive
17 | CCOC(=O)C1OC1c1ccccc1 (configuration not stated) | inactive
18 | C=C(C)C(=O)OCCC[Si](OC)(OC)OC | inactive
19 | CC1=CC[C@H]2C[C@@H]1C2(C)C | inactive

Row | SMILES | Potency
20 | C/C=C(C)/C=C/C=C(C)C | inactive
21 | C=C1CC[C@H](O)CC1=C/C=C1\CCC[C@]2(C)[C@@H]([C@H](C)/C=C/[C@H](C)C(C)C)CC[C@@H]12 | inactive
22 | CCCCC(CC)C(=O)OCCOCCOCCOC(=O)C(CC)CCCC (configuration not stated) | inactive
23 | C=C(C)C(=O)OCC(CC)(COC(=O)C(=C)C)COC(=O)C(=C)C | inactive
24 | Oc1ccc2ccccc2c1 | inactive
25 | CCCCCCCCCCC=CC1CC(=O)OC1=O (configuration not stated) | inactive
26 | C[C@@H]1O[C@@H](OC[C@H]2O[C@@H](Oc3c(-c4ccc(O)c(O)c4)oc4cc(O)cc(O)c4c3=O)[C@H](O)[C@@H](O)[C@@H]2O)[C@H](O)[C@H](O)[C@H]1O | inactive
27 | O=C(c1cc(O)c(O)c(O)c1)c1ccc(O)c(O)c1O | 30.5 µM (active)
28 | Oc1ccc(OCc2ccccc2)cc1 | inactive
29 | Cc1cc(Cc2ccc(N)c(C)c2)ccc1N | inactive
30 | CNC[C@H](O)[C@@H](O)[C@H](O)[C@H](O)CO | inactive
31 | Nc1nc2ncc(CNc3ccc(C(=O)N[C@@H](CCC(=O)O)C(=O)O)cc3)nc2c(=O)[nH]1 | inactive
32 | CCCCCCCCCCCCN | inactive
33 | Cc1cc(NS(=O)(=O)c2ccc(N)cc2)no1 | inactive
34 | O=C1O[C@H](CO)[C@@H](O)[C@H](O)[C@H]1O | inactive
35 | O=c1c(-c2ccc(O)cc2)coc2cc(O)ccc12 | inactive
36 | Oc1c(Cl)cc(Cl)c(Cl)c1Cl | inactive
37 | CCC(=O)O | inactive
